According to PubChem BioAssay (Tox21):
Where “and” joins values, the source holds several entries; their conditions need not be identical. Identical values can stand only once. Results filed as inconclusive are left out. Some compounds were tested as several samples or in several runs, with calls that do not always agree. Calls of active or inactive are those of the source. Unless noted, the call rests on the fitted dose curve.

Key:
[1] = Nuclear factor erythroid 2-related factor 2/antioxidant responsive element (Nrf2/ARE) small molecule agonists: qHTS cell viability counter screen in human keratinocytes (AID 1919968; active means well fitted curve in the direction sought with a large enough effect in the repeat runs; an effect the other way counts as inactive or inconclusive; further: nearly all actives have a fitted effect of over 55% in size; further: potency means the concentration at half of the fitted maximal effect)
Summary of the method: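 HaCaT ARE reporter line, 1,500 cells/well; 5 h settle, 37 C/5% CO2; cpd in DMSO pinned; 23 h exposure; CellTiter-Fluor, 1 h; fluorescence.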

[2] = Nuclear factor erythroid 2-related factor 2/antioxidant responsive element (Nrf2/ARE) small molecule agonists: luciferase reporter gene qHTS assay in human keratinocytes (AID 1919969); further: nearly all actives have a fitted effect of over 35% in size; further: potency means the concentration at half of the fitted maximal effect
[3] = target: Gonadotropin-releasing hormone receptor (Homo sapiens) (UniProt P30968); assay: Human gonadotropin-releasing hormone receptor (GnRHR) small molecule agonists, calcium flux assay in GnRHR-HEK293 cells (AID 1920063); further: nearly all actives have a fitted effect of over 35% in size
Summary of the method: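 GnRHR-HEK293, 1500 cells/well, 18 h 37 C/5% CO2; Ca dye 1 h 37 C; cpd pinned (DMSO), agonist mode; kinetic FL 480/540, 3 min, 1 s reads; 15 conc, n=3.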

[4] = target: KiSS-1 receptor (Homo sapiens) (UniProt Q969F8); assay: Human kisspeptin (KISS1R) small molecule agonists, calcium flux assay in KISS1R-HEK293 cells (AID 1920064; active means well fitted curve in the direction sought with a large enough effect in the repeat runs; an effect the other way counts as inactive or inconclusive)
Summary of the method: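 Stable human KISS1R HEK293 line; 18 h plating, 37 C/5% CO2; calcium dye 1 h 37 C; compound pin transfer; kinetic fluorescence Ex/Em 480/540, 3 min.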

[5] = G protein-coupled receptor (GPCR) small molecule agonists, calcium flux assay: HEK293 wild type cell line counter screen (AID 1920065)
Summary of the method: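 Kinetic fluorescence at Ex/Em 480/540, recorded every second over 3 min, served as the read-out after compound addition. Each compound was tested at 15 concentrations in triplicate on cells pre-loaded with calcium dye for 1 h.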

[6] = p53 small molecule agonists, cell-based qHTS assay with human liver microsomes: qHTS cell viability counter screen (AID 1963579); further: nearly all actives have a fitted effect of over 45% in size; further: potency means the concentration at half of the fitted maximal effect
Summary of the method: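 Metabolic activation used human liver microsomes and NADPH, both 0.5 mg/mL final, over 16 hours at 37 C on p53RE-bla cells (4,000/well). Cytotoxicity measured by CellTiter-Glo luminescence, 30 min at room temperature.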

[7] = p53 small molecule agonists, cell-based qHTS assay with rat liver microsomes: qHTS cell viability counter screen (AID 1963580); further: nearly all actives have a fitted effect of over 45% in size; further: potency means the concentration at half of the fitted maximal effect
Summary of the method: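 In HCT-116 cells carrying a p53 response element-bla reporter, compounds were metabolically activated in situ by rat liver microsomes with NADPH over 16 h. Cell ATP content then served as the cytotoxicity measure.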

[8] = p53 small molecule agonists, cell-based qHTS assay (AID 1963582; active means well fitted activation curve with a large enough effect in the signal ratio in the repeat runs, not every such curve was filed as active; the % refers to the signal ratio)
Summary of the method: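 Reporter line: p53RE-bla. Pre-incubation 5 h, 37 C, 5% CO2; compound (DMSO, pin tool) 16 h, 37 C; B/G FRET substrate 2 h RT; fluorescence intensity read.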

[9] = target: 5-hydroxytryptamine receptor 2A (Homo sapiens) (UniProt P28223); assay: 5-hydroxytryptamine receptor 2A (HTR2A) small molecule antagonists, cell-based qHTS assay (AID 1963586); further: nearly all actives have a fitted effect of over 45% in size
Summary of the method: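 Antagonist-mode intracellular calcium assay: DOI (4 nM) added after 5 min compound pre-incubation at room temperature to dye-loaded HTR2A-CHO cells. Fluorescence followed for 3 min, sampled every second.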

[10] = target: Muscarinic acetylcholine receptor M1 (Homo sapiens) (UniProt P11229); assay: Cholinergic receptor muscarinic 1 (CHRM1) small molecule antagonists, cell-based qHTS assay (AID 1963588); further: nearly all actives have a fitted effect of over 40% in size; further: potency means the concentration at half of the fitted maximal effect
Summary of the method: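 CHRM1-CHO calcium-flux assay, antagonist mode. Cells were seeded 18 h, dye-loaded 1 h at 37 C and given compound for 5 min at RT, then acetylcholine was added at 50nM. FDSS fluorescence was read 3 min; 15 concentrations, three runs.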

[11] = target: Muscarinic acetylcholine receptor M1 (Homo sapiens) (UniProt P11229); assay: Cholinergic receptor muscarinic 1 (CHRM1) small molecule agonists, cell-based qHTS assay (AID 1963589); further: nearly all actives have a fitted effect of over 35% in size; further: potency means the concentration at half of the fitted maximal effect
Summary of the method: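 Human M1 in stable CHO line; 18 h plating, 1 h dye load 37 C; cpd added (agonist mode); Ca2+ fluorescence kinetic read, 1 s intervals; 15 conc, 3 runs.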

[12] = cAMP Responsive Elements (CRE) small molecule agonists, cell-based qHTS assay (AID 1963590)
Summary of the method: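 HEK 293T CRE-bla, 2,000 cells/well, 18 h preincubation 37 C/5% CO2; cpds (DMSO) pinned, 3 h; LiveBLAzer B/G FRET substrate, 2 h RT.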

[13] = cAMP Responsive Elements (CRE) small molecule antagonists, cell-based qHTS assay (AID 1963591; active means well fitted inhibition curve with a large enough effect in the signal ratio in the repeat runs, not every such curve was filed as active; the % refers to the signal ratio)
Summary of the method: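 Beta-lactamase reporter read by FRET substrate (LiveBLAzer B/G) after 2 h at room temperature. CRE-bla HEK293T cells had received compound plus 0.25 uM (final) NKH477 for 3 h at 37 °C.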

[14] = target: Beta-2 adrenergic receptor (Homo sapiens) (UniProt P07550); assay: Adrenergic beta2 receptor (ADRB2) small molecule antagonists, cell-based qHTS assay (AID 1963592); further: series mostly up to about 92 µM; nearly all actives have a fitted effect of over 50% in size
Summary of the method: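 Cells (CHO, stable ADRB2 overexpression) incubated 18-20hr at 37C; compounds added from DMSO; agonist mix (1nM isoproterenol, 100uM IBMX, 25uM Ro-20-1724) added; 0.5hr RT; d2-cAMP and anti-cAMP-cryptate added; 1hr RT; 665/615 nm read.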

[15] = target: D(2) dopamine receptor (Homo sapiens) (UniProt P14416); assay: Dopamine D2 receptor (DRD2) small molecule agonists, cell-based qHTS assay (AID 1963594); further: nearly all actives have a fitted effect of over 35% in size
Summary of the method: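 HEK293 cells stably expressing DRD2 were cultured 24 h at 37 C, then given Ro20-1724 (0.1 mM final) and compounds for 10 min at room temperature. NKH477 (200nM) was then added for 30 min. cAMP was read by HTRF.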

[16] = p53 small molecule agonists, cell-based qHTS assay: qHTS cell viability counter screen (AID 1963581); further: nearly all actives have a fitted effect of over 45% in size
Summary of the method: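 HCT-116 p53RE-bla cells, 4,000/well, plated 5 h before compound pin transfer; 16 h at 37 C; bla substrate 2 h RT; then CellTiter-Glo, 30 min RT, luminescence.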

[17] = target: 5-hydroxytryptamine receptor 2A (Homo sapiens) (UniProt P28223); assay: 5-hydroxytryptamine receptor 2A (HTR2A) small molecule agonists, cell-based qHTS assay (AID 1963587); further: nearly all actives have a fitted effect of over 30% in size
Summary of the method: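 HTR2A-CHO cells, plated 18 h at 37 C/5% CO2, dye-loaded 1 h at 37 C; compounds in DMSO added by pin tool (agonist mode). Intracellular calcium flux read as kinetic fluorescence on FDSS over 2 min at 1 s intervals.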

[18] = target: Beta-2 adrenergic receptor (Homo sapiens) (UniProt P07550); assay: Adrenergic beta2 receptor (ADRB2) small molecule agonists, cell-based qHTS assay (AID 1963593);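 further: CHO cells stably overexpressing human ADRB2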
Summary of the method: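 CHO cells stably over-expressing ADRB2 were plated overnight at 37C, then dosed with compounds plus a stimulation mix containing 100uM IBMX and 25uM Ro-20-1724 for 0.5hr at room temperature. cAMP was measured by HTRF competition, 1hr.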

[19] = target: D(2) dopamine receptor (Homo sapiens) (UniProt P14416); assay: Dopamine D2 receptor (DRD2) small molecule antagonists, cell-based qHTS assay (AID 1963595; active means well fitted inhibition curve with a large enough effect in the signal ratio in the repeat runs, with a control signal flat; the % refers to the signal ratio)
Summary of the method: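 DRD2-HEK293; 0.1 mM Ro20-1724; cpd 10 min RT; NKH477 200 nM + quinpirole 12 nM, 30 min RT; HTRF cAMP (cAMP-d2/anti-cAMP cryptate), 665/620 nm ratio after 1 h.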
On the % scale 0 is the no-effect control and ±100 the full control effect.

Chain of 5-hydroxytryptamine receptor 2A (Homo sapiens) (P28223 whole entry, looked up): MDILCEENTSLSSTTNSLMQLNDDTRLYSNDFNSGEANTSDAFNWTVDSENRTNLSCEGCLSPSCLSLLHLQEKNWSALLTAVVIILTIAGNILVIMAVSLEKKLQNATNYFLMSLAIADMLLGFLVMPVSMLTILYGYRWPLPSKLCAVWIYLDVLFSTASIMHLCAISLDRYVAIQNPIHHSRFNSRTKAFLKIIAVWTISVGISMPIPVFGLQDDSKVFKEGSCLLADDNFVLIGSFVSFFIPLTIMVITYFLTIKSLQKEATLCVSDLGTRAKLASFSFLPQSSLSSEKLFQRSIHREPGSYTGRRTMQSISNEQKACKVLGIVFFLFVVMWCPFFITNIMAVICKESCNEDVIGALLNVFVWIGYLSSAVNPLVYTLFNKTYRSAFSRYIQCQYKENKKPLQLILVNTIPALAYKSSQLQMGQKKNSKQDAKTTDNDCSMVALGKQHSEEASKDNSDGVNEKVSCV
Chain of Muscarinic acetylcholine receptor M1 (Homo sapiens) (P11229 whole entry, looked up): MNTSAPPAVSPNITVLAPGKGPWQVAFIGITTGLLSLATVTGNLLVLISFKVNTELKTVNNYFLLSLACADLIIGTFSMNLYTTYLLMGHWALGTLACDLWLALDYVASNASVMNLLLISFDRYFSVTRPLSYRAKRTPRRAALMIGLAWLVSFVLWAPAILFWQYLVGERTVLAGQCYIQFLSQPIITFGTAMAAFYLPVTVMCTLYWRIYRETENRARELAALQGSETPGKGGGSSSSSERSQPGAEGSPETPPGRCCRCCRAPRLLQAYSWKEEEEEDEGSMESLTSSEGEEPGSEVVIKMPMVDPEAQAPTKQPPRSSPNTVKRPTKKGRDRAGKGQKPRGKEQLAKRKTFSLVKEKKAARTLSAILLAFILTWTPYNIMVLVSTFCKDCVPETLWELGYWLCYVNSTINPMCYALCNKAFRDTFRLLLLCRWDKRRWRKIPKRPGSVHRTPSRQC
Chain of Gonadotropin-releasing hormone receptor (Homo sapiens) (P30968 whole entry, looked up): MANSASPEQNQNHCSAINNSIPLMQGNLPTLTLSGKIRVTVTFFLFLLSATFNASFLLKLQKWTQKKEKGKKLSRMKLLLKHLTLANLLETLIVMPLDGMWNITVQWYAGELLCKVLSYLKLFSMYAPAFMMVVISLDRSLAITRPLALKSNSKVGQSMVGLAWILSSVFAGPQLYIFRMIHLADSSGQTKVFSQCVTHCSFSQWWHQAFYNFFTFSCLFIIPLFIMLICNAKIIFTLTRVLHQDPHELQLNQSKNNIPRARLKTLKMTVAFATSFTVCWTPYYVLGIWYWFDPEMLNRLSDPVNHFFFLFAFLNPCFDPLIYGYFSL
Chain of Beta-2 adrenergic receptor (Homo sapiens) (P07550 whole entry, looked up): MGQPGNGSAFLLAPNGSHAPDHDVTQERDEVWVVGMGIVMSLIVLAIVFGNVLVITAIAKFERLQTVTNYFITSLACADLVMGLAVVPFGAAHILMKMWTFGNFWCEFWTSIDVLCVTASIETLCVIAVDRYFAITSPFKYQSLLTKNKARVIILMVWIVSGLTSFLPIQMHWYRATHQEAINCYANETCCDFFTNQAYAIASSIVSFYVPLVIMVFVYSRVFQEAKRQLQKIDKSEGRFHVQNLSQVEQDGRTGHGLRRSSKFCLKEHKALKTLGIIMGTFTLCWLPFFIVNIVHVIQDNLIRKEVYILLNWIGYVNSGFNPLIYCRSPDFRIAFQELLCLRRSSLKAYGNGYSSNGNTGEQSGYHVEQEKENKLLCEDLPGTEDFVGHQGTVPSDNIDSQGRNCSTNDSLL
Chain of KiSS-1 receptor (Homo sapiens) (Q969F8 whole entry, looked up): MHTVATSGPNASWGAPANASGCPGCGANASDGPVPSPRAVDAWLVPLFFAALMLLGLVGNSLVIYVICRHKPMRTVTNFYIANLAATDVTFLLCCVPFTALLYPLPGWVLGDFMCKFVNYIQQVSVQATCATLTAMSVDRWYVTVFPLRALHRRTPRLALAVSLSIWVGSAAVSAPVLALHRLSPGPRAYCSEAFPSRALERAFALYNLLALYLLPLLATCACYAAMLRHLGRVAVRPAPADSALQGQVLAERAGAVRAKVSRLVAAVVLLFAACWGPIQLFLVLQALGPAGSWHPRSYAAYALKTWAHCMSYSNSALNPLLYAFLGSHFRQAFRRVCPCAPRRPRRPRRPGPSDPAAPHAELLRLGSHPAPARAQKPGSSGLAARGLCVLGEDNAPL
Chain of D(2) dopamine receptor (Homo sapiens) (P14416 whole entry, looked up): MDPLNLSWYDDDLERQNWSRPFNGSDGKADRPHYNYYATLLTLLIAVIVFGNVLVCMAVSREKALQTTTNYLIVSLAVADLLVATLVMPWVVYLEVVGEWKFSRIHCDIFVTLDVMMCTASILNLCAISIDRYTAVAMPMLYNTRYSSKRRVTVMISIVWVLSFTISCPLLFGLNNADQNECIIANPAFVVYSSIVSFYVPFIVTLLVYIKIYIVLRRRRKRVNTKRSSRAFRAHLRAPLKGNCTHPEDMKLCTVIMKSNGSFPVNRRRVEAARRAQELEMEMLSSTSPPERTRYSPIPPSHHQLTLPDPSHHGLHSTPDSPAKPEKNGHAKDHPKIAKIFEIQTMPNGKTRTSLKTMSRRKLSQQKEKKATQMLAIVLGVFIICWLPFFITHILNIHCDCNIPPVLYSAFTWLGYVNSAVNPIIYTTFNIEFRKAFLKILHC

NC(=O)CF
inactive: Potency [1] | Potency [2] | Potency [3] | Potency [4] | Potency [5] | Potency [6] | Potency [7] | Potency [8] | Potency [9] | Potency [10] | Potency [11] | Potency [12] | Potency [13] | Potency [14] | Potency [15]

CO[C@@H]1[C@H](OC(=O)NC(=O)CCl)CC[C@]2(CO2)[C@H]1[C@@]1(C)O[C@@H]1CC=C(C)C
inactive: activity change, negative = cytotoxicity [1] -2.18% [at 19 µM] | activity change [3] 0.0131% [at 11.8 µM, stronger effect = higher value] | activation [4] 0.453% [at 15.8 µM] | activation [5] 2.6% [at 11.8 µM] | activity change, negative = cytotoxicity [6] 1.12% [at 13.5 µM] | activity change, negative = cytotoxicity [7] -0.0178% [at 13.5 µM] | activity change, negative = cytotoxicity [16] 4.01% [at 13.5 µM] | activation [8] -1.88% [at 13.5 µM] | activity, negative = inhibition [9] -0.303% [at 12.7 µM] | activation [17] -4.56% [at 15.9 µM] | activity, negative = inhibition [10] 56% [at 12.6 µM] | activation [11] -0.344% [at 15.8 µM] | activation [12] -1.17% [at 19 µM] | activity change, negative = inhibition [13] -7.46% [at 18.9 µM] | activity change, negative = inhibition [14] -3.1% [at 19 µM] | activation [18] 4.33% [at 19 µM] | activation [15] 1.8% [at 19 µM] | activity change, negative = inhibition [19] -0.406% [at 18.9 µM]
active: Potency [2] 16.7 µM

C=CCCl
inactive: Potency [1] | Potency [2] | Potency [3] | Potency [4] | Potency [5] | Potency [6] | Potency [7] | Potency [8] | Potency [9] | Potency [17] | Potency [10] | Potency [11] | Potency [12] | Potency [13] | Potency [15] | Potency [19]

C[N+](C)(C)C
active: Potency [11] 22.1 µM
inactive: Potency [1] | Potency [2] | Potency [3] | Potency [4] | Potency [5] | Potency [6] | Potency [7] | Potency [16] | Potency [8] | Potency [9] | Potency [17] | Potency [10] | Potency [12] | Potency [13] | Potency [18] | Potency [15] | Potency [19]

COC(=O)c1ccccc1CS(=O)(=O)NC(=O)Nc1nc(OC)cc(OC)n1
inactive: Potency [1] | Potency [2] | Potency [3] | Potency [4] | Potency [5] | Potency [6] | Potency [7] | Potency [16] | Potency [8] | Potency [9] | Potency [17] | Potency [10] | Potency [12] | Potency [13] | Potency [14] | Potency [18] | Potency [15] | Potency [19]

C1=Cc2cccc3cccc1c23
23.9 µM (active) and inactive: Potency [2]
inactive: Potency [1] | Potency [3] | Potency [4] | Potency [5] | Potency [6] | Potency [7] | Potency [16] | Potency [8] | Potency [9] | Potency [17] | Potency [10] | Potency [11] | Potency [12] | Potency [13] | Potency [14] | Potency [18] | Potency [15] | Potency [19]

CCOP(=O)(OCC)Oc1ccc([N+](=O)[O-])cc1
inactive: Potency [1] | Potency [2] | Potency [3] | Potency [4] | Potency [5] | Potency [7] | Potency [16] | Potency [8] | Potency [9] | Potency [17] | Potency [10] | Potency [12] | Potency [14] | Potency [18] | Potency [15] | Potency [19]

CC(=O)C(Cl)Cl
inactive: Potency [1] | Potency [2] | Potency [3] | Potency [4] | Potency [5] | Potency [6] | Potency [7] | Potency [16] | Potency [8] | Potency [9] | Potency [17] | Potency [10] | Potency [11] | Potency [12] | Potency [13] | Potency [14] | Potency [18] | Potency [15] | Potency [19]

O=C1C(Cl)=C(Cl)C(=O)C(Cl)=C1Cl
inactive: Potency [3] | Potency [4] | Potency [5] | Potency [16] | Potency [9] | Potency [10] | Potency [11] | Potency [12] | Potency [13]
active: Potency [1] 27.2 µM and 27.3 µM | Potency [2] 4.84 µM and 9.69 µM | Potency [6] 40.8 µM
inactive and 40.8 µM (active): Potency [7]

CNC(=O)Oc1cccc2c1OC(C)(C)O2
inactive: Potency [1] | Potency [2] | Potency [3] | Potency [4] | Potency [5] | Potency [6] | Potency [7] | Potency [16] | Potency [9] | Potency [17] | Potency [10] | Potency [11] | Potency [12] | Potency [13] | Potency [14] | Potency [18] | Potency [15] | Potency [19]

CCN(CC)C(=O)/C(Cl)=C(\C)OP(=O)(OC)OC
inactive: Potency [1] | Potency [2] | Potency [3] | Potency [4] | Potency [5] | Potency [6] | Potency [16] | Potency [8] | Potency [9] | Potency [17] | Potency [11] | Potency [12] | Potency [13] | Potency [14] | Potency [18] | Potency [15]

C1CS1
inactive: Potency [1] | Potency [2] | Potency [3] | Potency [4] | Potency [5] | Potency [6] | Potency [16] | Potency [8] | Potency [9] | Potency [17] | Potency [11] | Potency [12] | Potency [13] | Potency [14] | Potency [15] | Potency [19]

CNC
inactive: Potency [1] | Potency [2] | Potency [3] | Potency [4] | Potency [5] | Potency [6] | Potency [7] | Potency [16] | Potency [8] | Potency [9] | Potency [17] | Potency [11] | Potency [12] | Potency [13] | Potency [14] | Potency [18] | Potency [15] | Potency [19]
3.34 µM (active) and inactive: Potency [10]

O=C1C=CC(=O)C=C1
inactive: Potency [1] | Potency [2] | Potency [3] | Potency [4] | Potency [5] | Potency [6] | Potency [7] | Potency [16] | Potency [8] | Potency [9] | Potency [17] | Potency [10] | Potency [11] | Potency [12] | Potency [13] | Potency [14] | Potency [18] | Potency [15] | Potency [19]

N#Cc1ccccn1
inactive: Potency [1] | Potency [3] | Potency [4] | Potency [5] | Potency [6] | Potency [7] | Potency [16] | Potency [8] | Potency [17] | Potency [10] | Potency [11] | Potency [12] | Potency [13] | Potency [14] | Potency [18] | Potency [15] | Potency [19]
63.7 µM (active) and inactive: Potency [2]
